From PubChem BioAssay (NCI)
Several values for one entry are separate records, joined by “and”; a condition that tells them apart may be missing. Equal values may be shown once. Compounds without any hit were thinned out: in the full panel of roughly 83,000, 20% have a hit.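 Single-concentration screen, 48 h exposure, 96-well plates. Endpoint: percent growth. Below 10 = active.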

What was measured:
Test in all cases: NCI-60 one-dose screen, 48 h (100 = growth as untreated, 0 = no growth, -100 = all killed)
Conditions in all cases: 10 µM unless noted
HCT-15 colon = system: HCT-15 colon
HT29 colon = system: HT29 colon
SNB-75 CNS = system: SNB-75 CNS
SNB-19 CNS = system: SNB-19 CNS
U251 CNS = system: U251 CNS
PC-3 prostate = system: PC-3 prostate
SK-MEL-5 melanoma = system: SK-MEL-5 melanoma
UACC-62 melanoma = system: UACC-62 melanoma
LOX IMVI melanoma = system: LOX IMVI melanoma
SK-MEL-28 melanoma = system: SK-MEL-28 melanoma
SK-MEL-2 melanoma = system: SK-MEL-2 melanoma
EKVX NSCLC = system: EKVX NSCLC
SN12C renal = system: SN12C renal
UO-31 renal = system: UO-31 renal
CAKI-1 renal = system: CAKI-1 renal
A498 renal = system: A498 renal
CCRF-CEM leukemia = system: CCRF-CEM leukemia
MOLT-4 leukemia = system: MOLT-4 leukemia
TK-10 renal = system: TK-10 renal
ACHN renal = system: ACHN renal

Measured: growth

CCOC(C)=N
inactive: HCT-15 colon 105% | HT29 colon 102% | SNB-75 CNS 93.2% | SNB-19 CNS 104% | U251 CNS 104% | PC-3 prostate 99.3% | SK-MEL-5 melanoma 109% | UACC-62 melanoma 102% | LOX IMVI melanoma 100% | SK-MEL-28 melanoma 112% | SK-MEL-2 melanoma 110% | EKVX NSCLC 134% | SN12C renal 105% | UO-31 renal 107% | CAKI-1 renal 108% | A498 renal 120% | CCRF-CEM leukemia 98.6% | MOLT-4 leukemia 94.6%

O=C(c1ccc(Cl)cc1)C1C(c2ccccc2)C1[N+](=O)[O-] (stereo not drawn)
inactive: HCT-15 colon 102% | HT29 colon 97.2% | SNB-75 CNS 106% | SNB-19 CNS 97.1% | U251 CNS 89.9% | PC-3 prostate 90.5% | SK-MEL-5 melanoma 96.9% | UACC-62 melanoma 91.1% | LOX IMVI melanoma 95.2% | SK-MEL-28 melanoma 111% | SK-MEL-2 melanoma 106% | EKVX NSCLC 105% | SN12C renal 104% | TK-10 renal 95.1% | ACHN renal 111% | CAKI-1 renal 99.1% | CCRF-CEM leukemia 103% | MOLT-4 leukemia 83.7%

COC(=O)c1ccccc1Cl
inactive: HCT-15 colon 100% | HT29 colon 111% | SNB-75 CNS 96.6% | SNB-19 CNS 108% | U251 CNS 97.4% | PC-3 prostate 96.9% | SK-MEL-5 melanoma 103% | UACC-62 melanoma 104% | LOX IMVI melanoma 98.6% | SK-MEL-28 melanoma 115% | SK-MEL-2 melanoma 108% | EKVX NSCLC 99.9% | SN12C renal 105% | ACHN renal 106% | CAKI-1 renal 99.6% | A498 renal 88.8% | CCRF-CEM leukemia 100% | MOLT-4 leukemia 105%

CC1OS(=O)OC1C (stereo not drawn)
inactive: HCT-15 colon 94% and 98.6% | HT29 colon 88.7% and 104% | SNB-75 CNS 92.6% and 94.7% | SNB-19 CNS 101% | U251 CNS 100% and 101% | PC-3 prostate 100% and 97.5% | SK-MEL-5 melanoma 99.9% and 98% | UACC-62 melanoma 95.5% and 89.8% | LOX IMVI melanoma 94.1% and 91.6% | SK-MEL-28 melanoma 109% and 103% | SK-MEL-2 melanoma 91.4% and 111% | EKVX NSCLC 100% | SN12C renal 95.8% and 95.4% | TK-10 renal 99.8% and 107% | CAKI-1 renal 96.7% and 89.1% | CCRF-CEM leukemia 96.2% | MOLT-4 leukemia 81% and 113%

C/C(CC(C)C)=N/NC(N)=S
inactive: HCT-15 colon 79.4% | HT29 colon 56.1% | SNB-75 CNS 99.3% | SNB-19 CNS 107% | U251 CNS 79.3% | PC-3 prostate 93.4% | SK-MEL-5 melanoma 99.5% | UACC-62 melanoma 105% | LOX IMVI melanoma 95.4% | SK-MEL-28 melanoma 106% | SK-MEL-2 melanoma 107% | EKVX NSCLC 59.6% | SN12C renal 87.2% | UO-31 renal 62.1% | ACHN renal 98.3% | CCRF-CEM leukemia 43.8% | MOLT-4 leukemia 52.1%

O=[N+]([O-])c1cccc(N=Cc2ccccc2)c1
inactive: HCT-15 colon 105% | HT29 colon 101% | SNB-75 CNS 96.7% | SNB-19 CNS 118% | U251 CNS 103% | PC-3 prostate 90.6% | SK-MEL-5 melanoma 104% | UACC-62 melanoma 103% | LOX IMVI melanoma 102% | SK-MEL-2 melanoma 104% | EKVX NSCLC 102% | SN12C renal 104% | UO-31 renal 90.8% | TK-10 renal 94.2% | ACHN renal 102% | CAKI-1 renal 88.1% | A498 renal 110% | CCRF-CEM leukemia 95.7% | MOLT-4 leukemia 87.4%

CC(C)=NOC(C)C(=O)O (stereo not drawn)
inactive: HCT-15 colon 102% | HT29 colon 110% | SNB-75 CNS 97.9% | SNB-19 CNS 108% | U251 CNS 104% | PC-3 prostate 92.9% | SK-MEL-5 melanoma 107% | UACC-62 melanoma 89.4% | LOX IMVI melanoma 97.4% | SK-MEL-2 melanoma 107% | EKVX NSCLC 95.9% | SN12C renal 94.1% | UO-31 renal 97.5% | ACHN renal 102% | CAKI-1 renal 104% | CCRF-CEM leukemia 103% | MOLT-4 leukemia 105%

COCCCNC1=C(C#N)C(=O)NC(c2cccs2)S1 (stereo not drawn)
inactive: HCT-15 colon 98.2% | HT29 colon 99.9% | SNB-75 CNS 83.2% | SNB-19 CNS 94.4% | U251 CNS 100% | PC-3 prostate 100% | SK-MEL-5 melanoma 95.3% | UACC-62 melanoma 91.7% | LOX IMVI melanoma 105% | SK-MEL-28 melanoma 113% | SK-MEL-2 melanoma 119% | EKVX NSCLC 84% | SN12C renal 93% | TK-10 renal 92.5% | CAKI-1 renal 92.7% | CCRF-CEM leukemia 114% | MOLT-4 leukemia 172%

NNC(=O)Nc1ccccc1
inactive: HCT-15 colon 99.8% | HT29 colon 106% | SNB-75 CNS 87.9% | SNB-19 CNS 102% | U251 CNS 99.1% | PC-3 prostate 93.5% | SK-MEL-5 melanoma 101% | UACC-62 melanoma 94.3% | LOX IMVI melanoma 98.1% | SK-MEL-2 melanoma 106% | EKVX NSCLC 96.2% | SN12C renal 101% | UO-31 renal 90% | TK-10 renal 110% | ACHN renal 100% | CAKI-1 renal 96.1% | A498 renal 85.2% | CCRF-CEM leukemia 104% | MOLT-4 leukemia 114%

CC1(C)OC(=O)C(=Cc2ccc(C#N)cc2)C(=O)O1
inactive: HCT-15 colon 109% and 104% | HT29 colon 97.7% and 100% | SNB-75 CNS 97% and 96.4% | SNB-19 CNS 98.9% and 101% | U251 CNS 89.7% | PC-3 prostate 84.3% and 99.2% | SK-MEL-5 melanoma 95.6% | UACC-62 melanoma 101% and 117% | LOX IMVI melanoma 103% | SK-MEL-28 melanoma 114% and 101% | SK-MEL-2 melanoma 93.7% | EKVX NSCLC 102% | SN12C renal 104% and 112% | TK-10 renal 98.3% and 101% | ACHN renal 108% and 98.1% | CAKI-1 renal 102% and 99.3% | A498 renal 104% and 94.8% | CCRF-CEM leukemia 102% and 97.1% | MOLT-4 leukemia 103% and 80.1%

CCN(C)c1ccccc1
inactive: HCT-15 colon 101% | HT29 colon 103% | SNB-75 CNS 79.2% | SNB-19 CNS 106% | U251 CNS 99% | PC-3 prostate 95.8% | SK-MEL-5 melanoma 100% | UACC-62 melanoma 103% | LOX IMVI melanoma 98.4% | SK-MEL-28 melanoma 105% | SK-MEL-2 melanoma 104% | EKVX NSCLC 87.5% | SN12C renal 96.7% | TK-10 renal 107% | ACHN renal 103% | CAKI-1 renal 90.8% | A498 renal 99.6% | CCRF-CEM leukemia 103% | MOLT-4 leukemia 88.2%

Nc1c(S(=O)(=O)O)cc(Br)c2c1C(=O)c1ccccc1C2=O
inactive: HCT-15 colon 107% and 114% | HT29 colon 100% and 108% | SNB-75 CNS 86.7% and 90.7% | SNB-19 CNS 111% and 107% | U251 CNS 102% and 105% | PC-3 prostate 92% and 84.9% | SK-MEL-5 melanoma 99.6% and 90.8% | UACC-62 melanoma 108% and 104% | LOX IMVI melanoma 102% and 103% | SK-MEL-28 melanoma 109% and 113% | SK-MEL-2 melanoma 91.8% | EKVX NSCLC 101% | SN12C renal 107% and 112% | UO-31 renal 77.4% and 67.5% | CAKI-1 renal 101% and 95% | A498 renal 114% and 96.6% | CCRF-CEM leukemia 98.3% | MOLT-4 leukemia 99.7% and 91.1%

COc1ccc(CCO)cc1
inactive: HCT-15 colon 102% | HT29 colon 94.3% | SNB-75 CNS 101% | SNB-19 CNS 100% | U251 CNS 95.5% | PC-3 prostate 91.9% | SK-MEL-5 melanoma 100% | UACC-62 melanoma 98.5% | LOX IMVI melanoma 99.5% | SK-MEL-2 melanoma 91.7% | EKVX NSCLC 107% | SN12C renal 100% | UO-31 renal 96.9% | TK-10 renal 96.3% | ACHN renal 103% | CAKI-1 renal 102% | CCRF-CEM leukemia 101% | MOLT-4 leukemia 60.7%

Cc1c(O)nc(N)[nH]c1=O
inactive: HCT-15 colon 106% | HT29 colon 106% | SNB-75 CNS 102% | SNB-19 CNS 108% | U251 CNS 100% | PC-3 prostate 101% | SK-MEL-5 melanoma 113% | UACC-62 melanoma 100% | LOX IMVI melanoma 99.4% | SK-MEL-28 melanoma 110% | SK-MEL-2 melanoma 123% | EKVX NSCLC 106% | SN12C renal 109% | TK-10 renal 126% | ACHN renal 108% | CAKI-1 renal 110% | A498 renal 109% | CCRF-CEM leukemia 90.1% | MOLT-4 leukemia 102%
